Consider 11 compounds from PubChem BioAssay.

The subject of this experiment is PRMT1 (protein arginine N-methyltransferase 1). The experiment in a line: PRMT1 binders on small-molecule microarrays, primary screen, biochemical, small-molecule microarray, 635 nm fluorescence (AID 1088). The conditions noted are these: small-molecule microarray binding, higher = more signal.
In turn, `CC(C)C(O)C1C=CC2C(=O)N(C)C(=O)C2N1Nc1ccccc1` (stereo unspecified) registered a composite z-score of 0.694.

Compound `Cc1c(NC(=O)/C(C#N)=C/C=C/c2ccc(N(C)C)cc2)c(=O)n(-c2ccccc2)n1C` came in with a composite z-score of 1.55.

For the compound `COc1cc(CO)cc(I)c1O[C@H]1C=C(C(=O)NCCO)C[C@@H](N(Cc2ccc(F)cc2)C(=O)C2CCCO2)[C@@H]1O` (stereo partly specified), the composite z-score is -0.516.

For `O=C1C[C@@](C(=O)NCC(F)(F)F)(c2ccc([N+](=O)[O-])cc2)[C@@H](c2ccc(CO)cc2)N1C1CCCCC1`, the composite z-score amounted to 1.56.

For `COC(=O)Cn1c(C(=O)N2CCCC2)cc2c1C[C@H]1CN(C(=O)c3ccccc3)[C@@](Cc3ccc(F)cc3)(C(=O)OC)[C@@H]21`, the composite z-score is -0.533.

Turning to `O=C(CS)NCCCCCCNC(=O)[C@H]1C[C@H]2C(=O)N[C@@H](Cc3ccccc3)C(=O)N2[C@H]1c1cccc(OCCO)c1`, the composite z-score turned out to be 1.54.

Compound `COc1cc2c(cc1OC)CN(C(=O)[C@H]1[C@@H]3C(=O)O[C@@H](c4ccccc4)[C@@H](c4ccccc4)N3[C@@H](c3ccc(OCCO)cc3)[C@]13C(=O)Nc1ccc(C#CC4(O)CCCCCC4)cc13)CC2` gave a composite z-score of 1.56.

For `O=C1O[C@H](c2ccccc2)[C@H](c2ccccc2)N2[C@H]1[C@@H](C(=O)O)[C@]1(C(=O)Nc3ccccc31)[C@H]2c1ccc(O)cc1`, the composite z-score was 0.548.

With `CC(=O)N1Cc2ccccc2C[C@]2(N=C(c3ccc(OCCCO)cc3)O[C@@H]2c2ccccc2)C1=O`, the composite z-score came out at 1.55.

`Cc1ccc(S[C@]2(C(=O)O)CC(=O)N(Cc3ccccc3Cl)[C@@H]2c2ccc(CO)cc2)cc1` showed a composite z-score of -0.164.

Compound `COc1c(C)cc(-c2cc3c(c(-c4ccccc4)n2)[Si](C(C)C)(C(C)C)OC3)cc1C` came in with a composite z-score of -0.267.
